Experimental findings from PubChem BioAssay (Tox21) are described below.

Each structure is given as a SMILES string. Several values for one entry are separate records, joined by “and”; a condition that tells them apart may be missing. Equal entries are not always repeated. Inconclusive results are not listed. Activity calls are given as the source filed them. Unless noted, the call rests on the fitted dose curve; in most records, active means well fitted curve in the direction sought with a large enough effect in the repeat runs; inconclusive means weak or mixed curves; inactive means no such curve, though single readings can be large; an effect the other way counts as inactive or inconclusive.

The nature of assay [1]: qHTS assay to identify aromatase inhibitors - cell viability counter screen (AID 743084).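 Further: cells stimulated with testosterone during compound exposure; nearly all actives have a fitted effect of over 55% in size.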 Further: potency means the concentration at half of the fitted maximal effect. In general terms: qHTS replaces the single test concentration by a dilution series.
The target of assay [2] is Aryl hydrocarbon receptor (Homo sapiens) (UniProt P35869). In words: qHTS assay to identify small molecule that activate the aryl hydrocarbon receptor (AhR) signaling pathway (AID 743085).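 Further: HG2L7.5c1 human HepG2 liver cells with stably integrated DRE-driven firefly reporter; series mostly up to about 70 µM; nearly all actives have a fitted effect of over 15% in size.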 In a few lines: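 HepG2 cells stably carrying a 20-DRE firefly luciferase reporter (HG2L7.5c1) treated with compound for 24 hr at 37C. Luciferase read by ONE-Glo luminescence, with CellTiter-Fluor viability read first.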
Sequence of Aryl hydrocarbon receptor (Homo sapiens) (P35869 whole entry, looked up): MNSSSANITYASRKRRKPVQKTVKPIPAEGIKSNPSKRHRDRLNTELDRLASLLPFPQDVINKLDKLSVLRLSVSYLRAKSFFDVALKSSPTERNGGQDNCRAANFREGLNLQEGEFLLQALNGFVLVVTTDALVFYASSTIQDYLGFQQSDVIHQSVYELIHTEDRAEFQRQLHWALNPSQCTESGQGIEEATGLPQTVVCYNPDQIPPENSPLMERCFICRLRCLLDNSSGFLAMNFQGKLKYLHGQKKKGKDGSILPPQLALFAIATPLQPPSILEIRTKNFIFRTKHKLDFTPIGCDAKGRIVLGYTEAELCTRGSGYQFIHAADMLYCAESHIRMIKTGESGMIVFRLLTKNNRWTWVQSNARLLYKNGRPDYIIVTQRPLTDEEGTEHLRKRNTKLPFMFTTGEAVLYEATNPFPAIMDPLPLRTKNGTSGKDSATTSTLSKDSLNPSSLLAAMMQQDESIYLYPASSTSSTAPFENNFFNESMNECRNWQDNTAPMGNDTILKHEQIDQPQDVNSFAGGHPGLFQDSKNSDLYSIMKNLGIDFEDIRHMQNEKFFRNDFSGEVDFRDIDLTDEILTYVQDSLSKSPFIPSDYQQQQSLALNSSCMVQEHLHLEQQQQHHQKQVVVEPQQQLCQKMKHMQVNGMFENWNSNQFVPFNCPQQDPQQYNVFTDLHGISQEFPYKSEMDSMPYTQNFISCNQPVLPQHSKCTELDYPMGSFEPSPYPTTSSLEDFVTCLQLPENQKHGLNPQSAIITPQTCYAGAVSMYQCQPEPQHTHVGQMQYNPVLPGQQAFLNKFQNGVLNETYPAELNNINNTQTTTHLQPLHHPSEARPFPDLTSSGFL

In assay [3] the target is Peroxisome proliferator-activated receptor gamma (Homo sapiens) (UniProt P37231). In words: qHTS assay to identify small molecule agonists of the peroxisome proliferator-activated receptor gamma (PPARg) signaling pathway (AID 743094; active means well fitted activation curve with a large enough effect in the signal ratio in the repeat runs, not every such curve was filed as active; the % refers to the signal ratio). In a few lines:
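Agonism was assessed in a beta-lactamase reporter system, HEK293H cells with a stably integrated UAS-bla construct under PPARg control; the 17 h treatment at 37C preceded a 1 h room-temperature FRET substrate read.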

A short description of assay [4]: qHTS assay to identify small molecule antagonists of the peroxisome proliferator-activated receptor gamma (PPARg) signaling pathway - cell viability counter screen (AID 743194). Further: nearly all actives have a fitted effect of over 55% in size. Further: potency means the concentration at half of the fitted maximal effect. Conditions: Potency: co-treated with 50 nM rosiglitazone. An outline of the steps: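 Cytotoxicity counter screen in PPARg-bla HEK293H cells, same wells as reporter assay. Compounds plus 50 nM rosiglitazone (final) for 17 h at 37 C, then viability read by CellTiter-Glo luminescence.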

A short description of assay [5]: qHTS assay for small molecule agonists of the antioxidant response element (ARE) signaling pathway (AID 743202; active means well fitted activation curve with a large enough effect in the signal ratio in the repeat runs, not every such curve was filed as active; the % refers to the signal ratio). In a few lines:
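HepG2 ARE-bla cells; 16 h treatment at 37 C; FRET-based beta-lactamase fluorescence read after 2 h substrate incubation at room temperature.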

Assay [6] in a line: qHTS assay for small molecule activators of the heat shock response signaling pathway - cell viability counter screen (AID 743209). Further: nearly all actives have a fitted effect of over 50% in size. An outline of the steps: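 Compounds dissolved in DMSO were added to overnight-plated HSE-bla HeLa cells and left 5 h at 37 C. Cell viability was quantified by luminescence using CellTiter-Glo.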
A short description of assay [7]: qHTS assay for small molecule activators of the heat shock response signaling pathway (AID 743210; active means well fitted activation curve with a large enough effect in the signal ratio in the repeat runs, with a control signal flat, not every such curve was filed as active; the % refers to the signal ratio;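 further: HeLa cells with beta-lactamase reporter driven by heat shock elements; series mostly up to about 63 µM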). In a few lines: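 Following overnight attachment, HSE-bla HeLa cells received test compounds for 5 h at 37 C; beta-lactamase activity was then detected via FRET substrate fluorescence.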
A short description of assay [8]: qHTS assay to identify small molecule agonists of the peroxisome proliferator-activated receptor delta (PPARd) signaling pathway - cell viability counter screen (AID 743211). Further: nearly all actives have a fitted effect of over 55% in size. Further: potency means the concentration at half of the fitted maximal effect. In a few lines:
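PPARd-bla HEK293H cells (3000/well) were pre-incubated 5 h at 37 C, then exposed to compound for 17 h at 37 C. After 2 h with LiveBLAzer substrate, CellTiter-Glo was added to the same wells; luminescence read after 30 min at room temperature.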

A short description of assay [9]: qHTS assay to identify small molecule antagonists of the peroxisome proliferator-activated receptor delta (PPARd) signaling pathway - cell viability counter screen (AID 743213). Further: nearly all actives have a fitted effect of over 50% in size. Further: potency means the concentration at half of the fitted maximal effect. In a few lines: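 In this counter screen, HEK293H cells carrying a UAS-beta-lactamase reporter are co-treated with test compounds and 300 nM L165041 (final) for 17 h at 37 C; cell viability is quantified by CellTiter-Glo luminescence.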

In assay [10] the target is Bile acid receptor (Homo sapiens) (UniProt Q96RI1). In words: qHTS assay to identify small molecule antagonists of the farnesoid-X-receptor (FXR) signaling pathway (AID 743217; active means well fitted inhibition curve with a large enough effect in the signal ratio in the repeat runs, not every such curve was filed as active; the % refers to the signal ratio). In a few lines:
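Test compounds are pin-transferred onto FXR-bla HEK 293T cells, then chenodeoxycholic acid is added at 50 uM final. After 16 h at 37 °C, LiveBLAzer B/G substrate is applied for 2 h at room temperature and fluorescence read.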

Assay [11] is described as follows: qHTS assay to identify small molecule agonists of the farnesoid-X-receptor (FXR) signaling pathway - cell viability counter screen (AID 743218). Further: nearly all actives have a fitted effect of over 45% in size. Further: potency means the concentration at half of the fitted maximal effect. In a few lines: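 Quantitative HTS counter screen measuring ATP-based viability via CellTiter-Glo luminescence in HEK 293T cells carrying a UAS-driven beta-lactamase reporter, after 16 h compound exposure at 37 C.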
Assay [12] addresses Bile acid receptor (Homo sapiens) (UniProt Q96RI1). As to the kind of experiment: qHTS assay to identify small molecule agonists of the farnesoid-X-receptor (FXR) signaling pathway (AID 743220; active means well fitted activation curve with a large enough effect in the signal ratio in the repeat runs, not every such curve was filed as active; the % refers to the signal ratio). An outline of the steps: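 FXR-UAS-bla HEK 293T cells carrying a UAS-driven beta-lactamase reporter were plated for 5 h at 37C/5% CO2, then exposed to DMSO-dissolved Tox21 10K compounds for 16 h at 37C. A LiveBLAzer B/G FRET substrate was loaded for 2 h at room temperature before fluorescence reading.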

The target of assay [13] is Vitamin D3 receptor (Homo sapiens) (UniProt P11473). In words: qHTS assay to identify small molecule agonists of the vitamin D receptor (VDR) signaling pathway (AID 743222; calls by dose curve). An outline of the steps: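 Tox21 cell reporter format: VDR-bla line, 16 h compound exposure in 5% CO2 at 37C, then fluorescence intensity after 2 h with LiveBLAzer B/G FRET substrate.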
Sequence of Vitamin D3 receptor (Homo sapiens) (P11473 whole entry, looked up): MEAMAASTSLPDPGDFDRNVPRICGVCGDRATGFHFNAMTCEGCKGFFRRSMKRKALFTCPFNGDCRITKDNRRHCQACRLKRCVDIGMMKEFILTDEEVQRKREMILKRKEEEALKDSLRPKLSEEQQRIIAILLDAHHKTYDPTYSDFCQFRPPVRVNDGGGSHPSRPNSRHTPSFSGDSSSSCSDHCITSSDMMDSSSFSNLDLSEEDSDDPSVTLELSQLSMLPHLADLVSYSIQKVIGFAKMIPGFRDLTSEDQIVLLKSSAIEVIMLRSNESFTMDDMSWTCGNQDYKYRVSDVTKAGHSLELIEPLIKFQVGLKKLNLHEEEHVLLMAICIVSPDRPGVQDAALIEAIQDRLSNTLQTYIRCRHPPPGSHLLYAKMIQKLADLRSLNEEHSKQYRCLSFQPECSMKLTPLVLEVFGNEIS
Assay [14] has the same target. As to the kind of experiment: qHTS assay to identify small molecule antagonists of the vitamin D receptor (VDR) signaling pathway (AID 743223; active means well fitted inhibition curve with a large enough effect in the signal ratio in the repeat runs, not every such curve was filed as active; the % refers to the signal ratio). In a few lines: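 VDR-bla cells were treated with compound plus 3 nM final 1alpha,25-dihydroxyvitamin D3 for 16 h at 37C. Beta-lactamase reporter read by B/G FRET substrate fluorescence after 2 h at room temperature. qHTS format.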

Assay [15] addresses Peroxisome proliferator-activated receptor gamma (Homo sapiens) (UniProt P37231). As to the kind of experiment: qHTS assay to identify small molecule antagonists of the peroxisome proliferator-activated receptor gamma (PPARg) signaling pathway (AID 743191; calls by dose curve; further: nearly all actives have a fitted effect of over 30% in size; further: potency means the concentration at half of the fitted maximal effect). An outline of the steps:
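GeneBLAzer PPARg UAS-bla HEK293H cells, 5 h post-plating, exposed to compounds 17 h at 37C. LiveBLAzer B/G FRET substrate added for 1 h at room temperature; beta-lactamase reporter read by fluorescence intensity.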

Assay [16] addresses Peroxisome proliferator-activated receptor delta (Homo sapiens) (UniProt Q03181). As to the kind of experiment: qHTS assay to identify small molecule agonists of the peroxisome proliferator-activated receptor delta (PPARd) signaling pathway (AID 743212; calls by dose curve). An outline of the steps: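 Tox21 library screened in GeneBLAzer PPARd UAS-bla HEK293H cells. After compound treatment at 37 C, a FRET-based beta-lactamase substrate was applied for 2 h and fluorescence recorded.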

Assay [17] is described as follows: qHTS assay to identify small molecule antagonists of the farnesoid-X-receptor (FXR) signaling pathway - cell viability counter screen (AID 743221; active means well fitted cell-killing curve with a large enough effect in the repeat runs, not every such curve was filed as active; further: nearly all actives have a fitted effect of over 50% in size; further: potency means the concentration at half of the fitted maximal effect). In a few lines:
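GeneBLAzer FXR-UAS-bla HEK 293T cells, compound plus chenodeoxycholic acid (50 uM final), 16 h at 37 C. CellTiter-Glo added to the same wells after the beta-lactamase read; luminescence read after 30 min at room temperature as viability.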

The nature of assay [18]: qHTS assay for small molecule agonists of the antioxidant response element (ARE) signaling pathway - cell viability counter screen (AID 743203; calls by dose curve; further: nearly all actives have a fitted effect of over 55% in size; further: potency means the concentration at half of the fitted maximal effect). In a few lines: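 ATP content via CellTiter-Glo luminescence served as the viability measure. Cells: ARE-bla HepG2, 2,000 per well. Exposure: 16 hrs, 37C/5% CO2.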
The target of assay [19] is Peroxisome proliferator-activated receptor delta (Homo sapiens) (UniProt Q03181). In words: qHTS assay to identify small molecule antagonists of the peroxisome proliferator-activated receptor delta (PPARd) signaling pathway (AID 743215; active means well fitted inhibition curve with a large enough effect in the signal ratio in the repeat runs, not every such curve was filed as active; the % refers to the signal ratio;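 further: cells stimulated with agonist L165041 at 300 nM final during compound exposure; series mostly up to about 62 µM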). An outline of the steps:
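Here, a reporter line (HEK293H, beta-lactamase under a UAS) measures PPARd signaling. Compounds are tested against agonist L165041 at 300 nM final concentration over 17 h at 37 C, with fluorescence read after substrate.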

Assay [20] is described as follows: qHTS assay to identify small molecule that activate the aryl hydrocarbon receptor (AhR) signaling pathway - cell viability counter screen (AID 743086). Further: nearly all actives have a fitted effect of over 45% in size. Further: potency means the concentration at half of the fitted maximal effect. An outline of the steps:
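HepG2-AhR-luc (HG2L7.5c1) cells, 4000/well, treated 24 h at 37 C with compound; viability measured as CellTiter-Fluor fluorescence after 30 min in the same wells as the luciferase read.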

Sequence of Bile acid receptor (Homo sapiens) (Q96RI1 whole entry, looked up): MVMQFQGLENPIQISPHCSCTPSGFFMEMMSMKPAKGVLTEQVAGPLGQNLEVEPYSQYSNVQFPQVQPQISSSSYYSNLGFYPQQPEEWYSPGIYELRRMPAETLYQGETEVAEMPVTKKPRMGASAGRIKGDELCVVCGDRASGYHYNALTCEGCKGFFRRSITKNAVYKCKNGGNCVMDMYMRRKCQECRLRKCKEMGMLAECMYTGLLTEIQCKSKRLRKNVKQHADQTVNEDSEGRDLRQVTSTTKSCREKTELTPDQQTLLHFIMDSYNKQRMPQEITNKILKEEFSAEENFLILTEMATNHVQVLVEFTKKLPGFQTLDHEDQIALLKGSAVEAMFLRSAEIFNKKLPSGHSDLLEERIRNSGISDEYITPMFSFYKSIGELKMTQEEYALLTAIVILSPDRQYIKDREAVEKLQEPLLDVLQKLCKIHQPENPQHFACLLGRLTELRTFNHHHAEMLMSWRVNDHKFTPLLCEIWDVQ
Sequence of Peroxisome proliferator-activated receptor gamma (Homo sapiens) (P37231 whole entry, looked up): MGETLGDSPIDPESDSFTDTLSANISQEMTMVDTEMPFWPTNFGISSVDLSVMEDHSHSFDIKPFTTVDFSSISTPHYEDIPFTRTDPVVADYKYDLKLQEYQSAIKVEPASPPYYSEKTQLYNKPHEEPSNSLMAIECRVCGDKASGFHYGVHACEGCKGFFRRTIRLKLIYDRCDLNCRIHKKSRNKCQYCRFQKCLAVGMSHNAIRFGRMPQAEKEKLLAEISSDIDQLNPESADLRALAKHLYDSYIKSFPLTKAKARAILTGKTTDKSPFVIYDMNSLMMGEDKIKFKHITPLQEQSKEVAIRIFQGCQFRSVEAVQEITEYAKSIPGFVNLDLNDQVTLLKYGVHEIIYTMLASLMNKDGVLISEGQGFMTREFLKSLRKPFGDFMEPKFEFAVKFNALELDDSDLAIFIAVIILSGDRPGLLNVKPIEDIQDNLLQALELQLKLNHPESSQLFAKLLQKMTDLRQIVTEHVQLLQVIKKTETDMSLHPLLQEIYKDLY
Sequence of Peroxisome proliferator-activated receptor delta (Homo sapiens) (Q03181 whole entry, looked up): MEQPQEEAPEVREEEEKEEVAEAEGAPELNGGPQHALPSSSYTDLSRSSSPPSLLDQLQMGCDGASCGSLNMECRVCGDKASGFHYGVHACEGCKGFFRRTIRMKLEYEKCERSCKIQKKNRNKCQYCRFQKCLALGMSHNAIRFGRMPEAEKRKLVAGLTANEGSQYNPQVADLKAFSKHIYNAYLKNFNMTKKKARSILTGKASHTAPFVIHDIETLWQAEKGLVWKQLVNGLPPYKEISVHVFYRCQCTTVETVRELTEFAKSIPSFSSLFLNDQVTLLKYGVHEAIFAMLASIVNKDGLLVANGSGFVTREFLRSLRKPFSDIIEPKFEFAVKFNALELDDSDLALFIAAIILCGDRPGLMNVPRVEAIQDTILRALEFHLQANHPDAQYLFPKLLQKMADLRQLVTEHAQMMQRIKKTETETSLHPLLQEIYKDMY

For `CCCCC1C(=O)NC(=O)N(C2CCCCC2)C1=O` (stereo not drawn), the Potency result in [1], in assay [2], in [3], in assay [4], in [5] and in assay [6] was “inactive” each time. The Potency entry in assay [7], in [8], in assay [9], in assay [10], in assay [11] and in assay [14] was “inactive” in each case. Besides, the result in assay [12] and in assay [13] was inactive.
Regarding `CCCCOC(=O)CCC(=O)OCCCC`, the Potency entry in assay [1], in [2], in assay [3], in assay [15], in assay [4] and in assay [6] was “inactive” throughout. Besides, the Potency entry in [8], in assay [9], in assay [11] and in [17] was “inactive” in each case. In addition, the molecule was called inactive in assay [16].
On to `O=C(NC(=O)c1cc(F)c(F)cc1Cl)Nc1cc(F)ccc1N1CCC(C(=O)O)CC1`, for which the Potency result in assay [1], in assay [2], in [5], in [18], in [6] and in assay [7] was “inactive” in each case. For the same molecule, the Potency entry in assay [9], in assay [19], in assay [11], in [17] and in assay [14] was “inactive” throughout. Moreover, the Potency in [15] is 1.9 µM (active). Also, the molecule was called inactive in [16] and in assay [13].
Take `[Cl-].[Cl-].[Hg+2]`: the Potency in assay [1] was 10.6 µM (active) and 1.08 µM (active) and 12.2 µM (active); in assay [20] it was 6.08 µM (active) and 54.5 µM (active); in assay [4], 21.8 µM (active) and 21.9 µM (active); in assay [18], 19.2 µM (active) and 12.2 µM (active); in assay [8], 1.73 µM (active) and 2.19 µM (active); in assay [9], 2.44 µM (active) and 1.74 µM (active). Also, the Potency is 2.74 µM (active) and 9.77 µM (active) in [11]; 2.18 µM (active) and 3.47 µM (active) in [17]. In addition, the Potency result in assay [2] is “inactive”.
Turning to `CCCCCCCCCCCCN(C)C`, the Potency entry in [1], in assay [2], in assay [3], in [18], in assay [6] and in [7] was “inactive” throughout. The Potency result in assay [8], in assay [9], in assay [19], in assay [11], in assay [17] and in assay [14] was “inactive” in each case. Also, the molecule was called inactive in [16], in [12] and in assay [13].
Take `O=C1NC(=O)C(=O)C(=O)N1`: the Potency result in assay [1], in assay [2], in assay [3], in assay [4], in [5] and in assay [18] was “inactive” throughout. In addition, the Potency entry in [6], in [8], in assay [9], in assay [19], in [10] and in [11] was “inactive” throughout. For the same molecule, in assay [14], the Potency result was “inactive”. Moreover, the result in assay [16], in [12] and in assay [13] was inactive.
In the case of `CC(C)(C)N(NC(=O)c1ccc(Cl)cc1)C(=O)c1ccccc1`, the Potency in assay [1] was 7.65 µM (active). The Potency result in [2], in assay [3], in [15], in assay [4], in [18] and in assay [6] was “inactive” each time. The Potency entry in assay [8], in assay [9], in assay [19], in assay [10], in [11] and in assay [17] was “inactive” throughout. Further, in assay [14], the Potency entry is “inactive”. For the same molecule, the call in [16] and in assay [13] was inactive.
For `O=C(O)C(O)C(O)C(=O)O` (stereo not drawn), the Potency result in assay [1], in assay [2], in [20], in [4], in assay [6] and in assay [8] was “inactive” throughout. The Potency result in assay [9], in [10], in assay [11] and in [17] was “inactive” in each case. The call in assay [16] and in [12] was inactive.
Consider `Clc1ccccc1`, for which the Potency entry in assay [1], in [2], in assay [3], in [4], in assay [5] and in assay [18] was “inactive” each time. The Potency entry in [6], in assay [7], in assay [8] and in assay [11] was “inactive” throughout. The call in [16] and in assay [13] was inactive.
On to `CCC(C)(C)O`, for which the Potency result in assay [1], in assay [2], in assay [15], in assay [4], in [5] and in [6] was “inactive” in each case. In addition, the Potency entry in assay [8], in [9], in assay [19], in assay [11], in assay [17] and in assay [14] was “inactive” in each case. Moreover, the outcome in assay [16] and in assay [13] was inactive.
For the molecule `COc1cc(CC(C)N)c(OC)cc1Br` (stereo not drawn), the Potency entry in assay [1], in assay [20], in [3], in assay [4], in [18] and in assay [7] was “inactive” throughout. The Potency entry in [19], in [11] and in assay [17] was “inactive” in each case. The molecule was classed as inactive in [16].
`CN(C)C(=O)Nc1cccc(OC(=O)NC(C)(C)C)c1`: the Potency result in assay [1], in [20], in [3], in assay [18], in assay [7] and in assay [8] was “inactive” throughout. The Potency result in [9], in [19], in [11] and in assay [17] was “inactive” throughout. The molecule was called inactive in assay [16] and in assay [13].
Turning to `C=CC(=O)OCC`, the Potency result in [1], in assay [20], in assay [3], in assay [4], in [5] and in assay [6] was “inactive” throughout. Moreover, the Potency result in assay [8], in assay [19], in assay [10], in [11] and in assay [17] was “inactive” throughout. Besides, the result in assay [16] and in assay [12] was inactive.
